Source: PubChem (National Center for Advancing Translational Sciences (NCATS))
Rows were chosen to be rich in hits. Some 9% of all compounds tested hit in one or more screens of this group.
HPGD block: HPGD (human) dehydrogenase inhibition. purified HPGD, NADH fluorescence kinetic, PGE2 substrate. Potency, µM, without a hit: top-dose activity change, negative = inhibition, usual class: inhibitors. 150,000 tested, 4.3% active. AID 894; active means well fitted inhibition curve with a large enough effect, not every such curve was filed as active; inconclusive means small, poorly fitted or top-dose-only effect, or another doubt; inactive means no such curve, though single readings can be large or run the other way
Target sequence (P15428 whole entry, looked up): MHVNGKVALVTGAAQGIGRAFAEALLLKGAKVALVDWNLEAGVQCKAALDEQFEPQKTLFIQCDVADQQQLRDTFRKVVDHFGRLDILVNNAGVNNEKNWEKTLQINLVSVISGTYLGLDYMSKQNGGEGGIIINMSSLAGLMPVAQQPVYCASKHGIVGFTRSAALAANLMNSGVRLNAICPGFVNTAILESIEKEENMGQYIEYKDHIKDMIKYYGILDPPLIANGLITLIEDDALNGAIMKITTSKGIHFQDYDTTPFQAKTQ
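NADH formation kinetics: reaction with 30 uM PGE2 and 1 mM NAD+ (final), 20 nM enzyme, Tris-HCl pH 8 with Tween 20, after 15 min compound preincubation at room temperature. Fluorescence change, last versus first of five reads.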
IMPase Li inh: membrane-permeable IMPase blocker, potentiated with lithium | CHO-M1 cells, IP1 TR-FRET (IP-One), carbachol + lithium | Potency, µM (titrated, usually from 59.4 µM), for the others: at the top dose activity, negative = IMPase inhibition, hits mostly inhibitors | 210,000 tested, 0.35% active | AID 1457;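 further: IP1 builds up when IMPase is blocked and the TR-FRET signal falls; plate controls were basal vehicle for no effect and high inhibitor control for full effect; nearly all actives have a fitted effect of over 50% in size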
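IP1 accumulation measured by competitive TR-FRET in lysed CHO-M1 cells after 30 min compound exposure at 37C, with a small lithium addition to potentiate weak responses. Hill-equation AC50 from ratio and donor-channel data.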
LMNA splice mod: modulators of lamin A splicing | 200,000 tested, 0.01% active | AID 1487 | Potency, µM (top dose mostly 46.1 µM), for inactives: at the top dose ratio change, negative = inhibition, actives largely listed as inhibitors | HeLa LMNA splicing GFP/RFP minigene ratio, 48 h; active means well fitted inhibition curve with a large enough effect in the signal ratio, with a control signal flat, not every such curve was filed as active; inconclusive means small, poorly fitted or top-dose-only effect, or effect the other way, or a change in a side signal; the % refers to the signal ratio
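S3 HeLa cells stably expressing lamin A-EGFP splicing minigene plus DsRed2, 600 cells/well, 48 h compound exposure at 37C. Laser-scanning cytometry; analysed as GFP (500-530 nm)/RFP (575-640 nm) total intensity ratio; 0.5% DMSO vehicle.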
KinaseGlo FLuc: blocks Kinase-Glo luciferase, a counter-screen artifact; Q27757; Kinase-Glo luciferase, ATP luminescence, 8 min; Potency, µM (series often up to 38.3 µM), without a hit: at the top dose activity change, negative = inhibition, actives largely listed as inhibitors; 200,000 tested, 0.28% active; AID 1379; further: nearly all actives have a fitted effect of over 60% in size
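Compound is pinned into ATP-containing buffer (10 uM ATP, imidazole pH 7.2, 7 mM MgCl2). Kinase-Glo luciferase reagent is then added. Light output is recorded following an 8-min room-temperature incubation.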
ALDH1A1 inh: ALDH1A1 (human) enzyme inhibition. P00352. Purified ALDH1A1, NADH fluorescence, propionaldehyde substrate. Potency, µM (titrated, usually from 75.3 µM), for the others: top-dose activity, negative = inhibition, most hits filed as inhibitors. 220,000 tested, 7.3% active. AID 1030; active means well fitted inhibition curve with a large enough effect, not every such curve was filed as active; inconclusive means small, poorly fitted or top-dose-only effect, or another doubt; inactive means no such curve, though single readings can be large or run the other way;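 further: plate controls were no enzyme wells and a reference inhibitor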
* hit, by the source's call; u = inconclusive; x = no result shown; [ ] = another dose, or the depositor's remark. Unless noted, the call rests on the fitted dose curve; in most records, active means well fitted curve in the direction sought with a large enough effect; inconclusive means small, poorly fitted or top-dose-only effect, or another doubt; inactive means no such curve, though single readings can be large; an effect the other way counts as inactive or inconclusive. Unless noted, on the % scale 0 is the no-effect control and ±100 the full control effect; potency means the concentration at half of the fitted maximal effect.

SMILES	HPGD block	IMPase Li inh	LMNA splice mod	KinaseGlo FLuc	ALDH1A1 inh
COC(=O)CN(c1ccc(OC)cc1OC)S(=O)(=O)c1ccccc1[N+](=O)[O-]	x	-1%	13%[46 µM]	2%	19µM*
Cc1cccc(CSc2nc3[nH]ncc3c(=O)[nH]2)c1	x	16%	-17%[46 µM]	4%	8.9µM*
O=C(O)CCC(=O)N1CCc2cc(S(=O)(=O)NCc3cccs3)ccc21	25µM*	-8%[38.3 µM]	-2%	-4%	4%
COc1ccc2c(c1)O[C@H](c1ccc3c(c1)OCO3)[C@@H](OC(=O)NS(=O)(=O)c1ccc(C)cc1)C2=O	-2%	7%	x	-3%	u
CCN(CC)C(=O)c1ccc2c(=O)n(CCOC)c(=S)[nH]c2c1	14µM*	3%[38.3 µM]	0%	-4%	11µM*
C[C@@H]1[C@H](O)[C@@H](C)/C=C/C=C/C=C/C=C/C=C/C=C/C=C/[C@H](O[C@@H]2O[C@H](C)[C@@H](O)[C@H](N)[C@@H]2O)C[C@@H]2O[C@](O)(C[C@@H](O)C[C@@H](O)[C@H](O)CC[C@@H](O)C[C@@H](O)CC(=O)O[C@H]1C)C[C@H](O)[C@H]2C(=O)O	-10%	-11%	u	x	-15%
O=C(CSc1nc2ccccc2s1)NC(=O)NCc1ccco1	25µM*	u	-2%	-1%	32µM*
C=CCNC(=O)c1ccc2c(=O)n(CCCN3CCCC3=O)c(=S)[nH]c2c1	x	12%	x	-1%	3.2µM*
Cc1nn(-c2nc3ccccc3[nH]2)c(N)c1-c1ccc(Cl)cc1	-22%	26%[38.3 µM]	-3%	-2%	1%
O=C(COc1ccc(Cl)cc1)NCc1nnc(SCC(=O)NC2CCCCC2)o1	-16%	11µM*	u	-6%	-1%
COC(=O)c1c(NC(=O)c2cccc([N+](=O)[O-])c2)sc(C(N)=O)c1C	x	0%	u	-1%	7.9µM*
COc1ccc(C2=CC(c3ccc(OC)c(OC)c3)NC(=S)N2)cc1 (centres undefined)	u	-16%[38.3 µM]	u	-1%	u
Cc1c(/C(O)=C2/C(=O)C(=O)N(Cc3cccnc3)C2c2ccccn2)cnn1-c1ccccc1 (centres undefined)	x	u	-6%[46 µM]	2%	u
O=C1c2ccccc2C(=O)N1Nc1ccccc1	-6%	0%[38.3 µM]	8%	-7%	-5%
O=[N+]([O-])c1ccc(NCCO)c(OCCO)c1	-8%	2%	x	x	-6%
Cc1ccc2c(c1)C(=O)c1ccccc1CS2=O (centres undefined)	-23%	5%	0%	-1%	2.5µM*
COC(=O)C1=C(C)NC(=O)/C1=C\c1cc(C)n(-c2cc(C)cc(C)c2)c1C	-6%	29%[38.3 µM]	-1%	17%	-13%
CNC(=O)CSc1nnc(-c2ccncc2)n1Cc1ccccc1	-5%	-7%[38.3 µM]	10%	-6%	2%
Cc1nnc(SCCn2c(N3CCN(C)CC3)nc3c2c(=O)[nH]c(=O)n3C)s1	-6%	-10%[38.3 µM]	5%	-1%	9%
COC(=O)[C@@H]1CCCN1Cc1nc(Cc2ccc(OC)c(OC)c2)no1	x	1%	x	-3%	0.89µM*
C/C(=N/Nc1ccc(C)cc1)C1(C)N(O)C(C)(C)C(c2ccco2)=[N+]1[O-] (centres undefined)	x	8%	-6%[46 µM]	-3%	25µM*
Cc1cccc(NC(=O)CSc2nnc(-c3ccco3)c(-c3ccco3)n2)c1C	10µM*	12%[38.3 µM]	0%[0.0737 µM]	-3%	3.5µM*
COc1ccc(Nc2ncc3c(n2)CCN(Cc2sccc2C)C3)c(OC)c1	x	x	-9%[46 µM]	x	x
Cc1ccc(C(=O)Nc2ccc(Cl)cn2)cc1	-6%	-13%[38.3 µM]	-7%	3%	0%
CCCOc1ccc(-c2nc(=S)[nH][nH]2)cc1	13µM*	-14%[38.3 µM]	-5%	7%	u
SMILES	HPGD block	IMPase Li inh	LMNA splice mod	KinaseGlo FLuc	ALDH1A1 inh
Cc1c(C(=O)Nc2ccc(F)cc2F)sc2nc3n(c(=O)c12)N=C(c1ccccc1)CS3	x	x	-13%[46 µM]	x	x
Cc1ccc(S(=O)(=O)Nc2ccc3c(c2)CCC3)cc1	-18%	23%	u	1%	11µM*
COCc1nnc(NC(=O)CSCc2ccccc2)s1	u	-8%[38.3 µM]	2%	-4%	18µM*
COc1cccc(C(=O)C(C#N)=C(SC)SC)c1	x	x	x	x	7.1µM*
CCN(CC)S(=O)(=O)N1CCC(C(=O)NCCN2CCOCC2)CC1	-15%	-11%[38.3 µM]	7%	-7%	10µM*
O=C(Nc1cc(S(=O)(=O)N2CCOCC2)ccc1N1CCCCC1)c1cc(-c2ccccn2)nc2ccccc12	x	23%	x	0%	7.1µM*
O=C(CSc1n[nH]c(-c2ccccc2)n1)Nc1ccc(Br)cn1	13µM*	10%	-14%	2%	-1%
COC(=O)[C@@H]1[C@@H](C)N(CCc2cc(OC)c(OC)c(OC)c2)C(=O)N[C@H]1c1ccccc1	-7%	7%	u	-4%[7.66 µM]	8%[13.5 µM]
CCOc1ccccc1CNC(=O)CCCN1C(=O)CCn2nc(-c3cccn3C)cc21	x	x	1%[46 µM]	x	x
COc1ccccc1NCc1ccc([N+](=O)[O-])s1	-10%	2%	9%	0%	14µM*
Cc1ccc(-n2c(SCn3nnc4ccccc4c3=O)nnc2-c2cccnc2)c(C)c1	-21%	11%[38.3 µM]	21%	-5%	22µM*
COCCNC(=O)CSc1nc2cc(OC)c(OC)cc2c(=O)n1Cc1ccco1	-14%	1%[38.3 µM]	0%	-8%	2.2µM*
O=[N+]([O-])c1cccc(-c2cn(-c3ccccc3)c(=S)[nH]2)c1	x	7%	x	-1%	-10%
COc1cccc(CC2(CO)CCCN(Cc3ccccc3-c3ccco3)C2)c1 (centres undefined)	x	20%	-24%[46 µM]	-2%	u
O=[N+]([O-])c1cccc(Cl)c1NCCNS(=O)(=O)c1ccccc1	-24%	0%[38.3 µM]	-3%	5%	11µM*
COc1ccccc1NC(=S)NCCc1ccc(S(N)(=O)=O)cc1	x	8%	x	3%	u
O=C(NCc1cccc(C(F)(F)F)c1)c1cc(Cl)ccc1Cl	28µM*	9%	u	1%	7%
CCCCCCN1C=C/C(=C\C=C(C#N)C#N)c2ccccc21	-3%	20%	0%	u	8%
CC1(C)CCCC2(C)C3C(O)CC2(C)C(O)C31 (centres undefined)	5%	2%	-8%	-1%	10%
C[C@@H]1/C=C\CC(=O)OC[C@H](C)C(=O)N[C@@H](C)C(=O)OC1	x	x	x	x	8%[13.5 µM]
COc1cc([N+](=O)[O-])ccc1NC(=O)C[n+]1cccc(C(C)=O)c1	x	8%	x	-7%	u
COc1ccc(C2NC(=O)NC(O)(C(F)(F)F)C2C(=O)c2ccc(C)cc2)cc1 (centres undefined)	x	x	2%	x	18µM*
CC(=O)N1CCCc2cc(S(=O)(=O)N3CCCC(C(=O)NC(C)C)C3)ccc21 (centres undefined)	x	x	-10%[46 µM]	x	x
Cc1nc2ccc(NC(=O)c3cccc(S(=O)(=O)N4CC(C)OC(C)C4)c3)cc2s1 (centres undefined)	-7%	20%[38.3 µM]	-13%	-3%	-2%
COCC(C)NC(=O)NC1(C(F)(F)F)Oc2ccc(Cl)cc2O1 (centres undefined)	x	x	u	x	22µM*
O=C(CCBr)N1CCN(C(=O)CCBr)CC1	u	-5%	u	-5%	0.89µM*
